The source of these data is PubChem BioAssay (EPA / NIEHS).

Results filed as inconclusive are left out. Activity calls are given as the source filed them. Rule for the calls: active = hit-call score of the fitted dose curve at least 0.9, where 1 is the maximum; inconclusive = response in the unintended direction; inactive = score below 0.9.

The nature of the experiment: TOX21_p53_BLA_p2_viability: Viability Assessment in the Tox21 HCT-116 p53 Agonism Beta-lactamase Assay, Phase 2 (AID 2283591).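 Note: compound exposure lasted 16 h at 37 °C; actives lower the ATP signal meaning cytotoxicity.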 Summed up: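 HCT116 p53-bla cells, 4000/well, dosed after 5 h plating (217-fold dilution of DMSO stocks) and incubated 16 h at 37C. Viability taken as cellular ATP by CellTiter-Glo luminescence after 30 min RT; signal loss marks cytotoxicity.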
As to `CCCCCCCCCCCCC(=O)O`, the molecule was called inactive.
`Cc1ccc(NC(=O)N(C)C)cc1NC(=O)N(C)C`: the molecule was called inactive.
In the case of `OC[C@@H](O)[C@@H](O)CO`, the result was inactive.
For the molecule `NC(=O)CCCCC(N)=O`, the molecule was classed as inactive.
Turning to `OCC(S)CS` (centres undefined), the call was inactive.
Turning to `CC1CCCO1` (centres undefined), the molecule was called inactive.
As for `C=CC1=C(C(=O)O)N2C(=O)[C@@H](NC(=O)/C(=N\O)c3csc(N)n3)[C@H]2SC1` (stereo in doubt), the call was inactive.
As to `CC(=NO)C(C)=NO`, the outcome was inactive.
In the case of `CN(C)CCCN1c2ccccc2Sc2ccc(C(F)(F)F)cc21`, the outcome was inactive.
In the case of `O=C(O)CONC(=O)c1ccccc1`, the call was inactive.
For the molecule `C[C@H](CCC(=O)O)[C@H]1CC[C@H]2[C@@H]3[C@H](O)C[C@@H]4C[C@H](O)CC[C@]4(C)[C@H]3C[C@H](O)[C@]12C`, the molecule was classed as inactive.
In the case of `CCc1ncnc2cc(OC)c(OC)cc12`, the outcome was inactive.
The AC50 is the concentration at which the activity in the assay is half-maximal. For `CC(C)n1nc(-c2cc3cc(O)ccc3[nH]2)c2c(N)ncnc21`, the concentration at half-maximal activity (AC50) was 23 µM (active).
As to `CNCc1ccccc1`, the call was inactive.
Take `CC(C)[N+](C)(C)CC(O)COc1cccc2ccccc12` (centres undefined): the molecule was classed as inactive.
For the molecule `CC(=O)N1C[C@H](O)C[C@H]1C(=O)O`, the molecule was called inactive.
Still for that read-out and setting: the entry for `NS(=O)(=O)c1cc(C2(O)NC(=O)c3ccccc32)ccc1Cl` (centres undefined) is “inactive”.
For the molecule `CC(C(=O)O)c1cccc(C(=O)c2ccccc2)c1` (centres undefined), the call was inactive.
`NCCOCCN`: the molecule was called inactive.
Same read-out and setting: the entry for `C=C1CC2C3CCC4=CC(=O)C=C[C@]4(C)[C@@]3(F)[C@@H](O)C[C@]2(C)[C@@]1(O)C(=O)COC(C)=O` (some centres undefined) is “inactive”.
Turning to `CCOC(=O)[C@H](CCc1ccccc1)N[C@@H](C)C(=O)N1[C@H](C(=O)O)C[C@H]2CCCC[C@@H]21`, the molecule was called inactive.
With `CC1CCCNC1` (centres undefined), the call was inactive.
`O=C(O)c1c(Cl)c(Cl)c(Cl)c(Cl)c1-c1c2cc(I)c(=O)c(I)c-2oc2c(I)c(O)c(I)cc12`: the AC50 is 37.2 µM (active).
As to `CC(=O)C=Cc1ccco1`, the molecule was classed as inactive.
On to `O=C(/C=C/c1cccc(F)c1)NC1CC1`, for which the call was inactive.
Still for that read-out and setting: the entry for `CCOC(=O)[C@H](CCc1ccccc1)N[C@@H](C)C(=O)N1Cc2ccccc2C[C@H]1C(=O)O` is “inactive”; for `CC(=O)O[C@H]1C[C@@H]2CC[C@@H]3[C@H](CC[C@@]4(C)[C@H]3C[C@H]([N+]3(C)CCCCC3)[C@@H]4OC(C)=O)[C@@]2(C)C[C@@H]1[N+]1(C)CCCCC1` it is “inactive”.
Consider `Cc1c(C)c2c(c(C)c1OC(=O)CCC(=O)OCCO)CCC(C)(CCCC(C)CCCC(C)CCCC(C)C)O2` (centres undefined), for which the molecule was classed as inactive.
Take `COc1ccc(OC)c(NC(=O)CC(C)=O)c1`: the call was inactive.
On to `CC1=C(/C=C/C(C)=C/C=C/C(C)=C/C=C/C=C(C)/C=C/C=C(C)/C=C/C2=C(C)C[C@@H](O)CC2(C)C)C(C)(C)C[C@H](O)C1`, for which the AC50 was 40.1 µM (active).
For `CC(=O)c1ccc2c(c1)N(CCCN1CCC(CCO)CC1)c1ccccc1S2`, the molecule was classed as inactive.
In the case of `Brc1ccccc1-c1ccccc1`, the molecule was classed as inactive.
Still for that read-out and setting: the entry for `CNc1cc(OC)c(C(=O)N[C@H]2CCN(Cc3ccccc3)[C@H]2C)cc1Cl` is “inactive”.
`O=C1c2c(O)ccc([N+](=O)[O-])c2C(=O)c2c([N+](=O)[O-])ccc(O)c21`: the AC50 was 7.2 µM (active).
Turning to `Cc1cc(CC(C)CC(C)(C)C)n(O)c(=O)c1` (centres undefined) (tested in a mixture with another compound), the outcome was inactive.
On to `CCN(CC)c1ccc(C(=C2C=CC(=[N+](CC)CC)C=C2)c2ccccc2)cc1`, for which the AC50 was 1.81 µM (active).
As for `CCN(CC)CCOc1ccc(C(O)(Cc2ccc(Cl)cc2)c2ccc(C)cc2)cc1` (centres undefined), the AC50 was 35.9 µM (active).
With `O=S(=O)(O)c1ccc2c(N=Nc3ccc(S(=O)(=O)O)c4ccccc34)c(O)c(S(=O)(=O)O)cc2c1`, the call was inactive.
In the case of `CC(C)(C)CC(C)(C)c1cc(Cc2cc(C(C)(C)CC(C)(C)C)cc(-n3nc4ccccc4n3)c2O)c(O)c(-n2nc3ccccc3n2)c1`, the molecule was called inactive.
